Source: PubChem BioAssay (Tox21)
“And” between values parts separate entries of the source, which are not always exact repeats. Identical values can stand only once. Values without a mark were called inactive. Where a call stands in place of a potency, no number is given. The source made the active and inactive calls. Calls follow the shape of the dose curve; as a rule, active = well fitted activation curve with a large enough effect in the repeat runs; inconclusive = weak or mixed curves; inactive = flat fitted curve, though single readings scatter.

Test: Caspase-3/7 induction in CHO-K1 cells by small molecules, qHTS assay (AID 1346980); also: nearly all actives have a fitted effect of over 15% in size
Conditions: CHO-K1 caspase-3/7 induction, Caspase-Glo luminescence, 17 h; series mostly up to 92.4 µM; caspase-3/7 activation: at the top concentration
Text: National Center for Advancing Translational Sciences [NCATS]
NIH Chemical Genomics Center [NCGC]
U.S. Environmental Protection Agency [EPA]
National Institutes of Environmental Health Sciences [NIEHS]
National Toxicology Program [NTP]
Apoptosis is a process of programmed cell death and plays a central role in the development of multicellular organisms. It is a highly regulated process and induces cell death by activating caspases, which are the members of cysteine aspartic acid-specific protease (caspase) family. Caspases involved in apoptosis are classified by their mechanism of action as initiator caspases (caspase-2, -8, -9 and -10) and executioner caspases (caspase-3, -6, and -7). Inhibition of apoptosis results in number of cancers, autoimmune diseases, inflammatory diseases and viral infection. To identify small molecule compounds that induce apoptosis, a homogeneous, luminescent Caspase-Glo 3/7 assay was used. Wild type CHO-K1 cells were used to screen Tox21 libraries for identifying caspase-3/7 activity inducers.
CHO-K1 cells were dispensed at 1,500 per well in 5uL of culture medium into white solid bottom 1536-well plates (Corning Life Sciences, Corning, NY) using a Multidrop Combi (Thermo Scientific, Waltham, MA) dispenser. The assay plates were incubated at 37 C and 5% CO2 for 5hr, and then 23nL of compounds dissolved in DMSO and positive control were transferred using a Pintool station (Wako, San Diego, CA). The assay plates were incubated at 37C and 5% CO2 for 17hr. For caspase-3/7 activity read, 4uL of Caspase-Glo 3/7 reagent (Promega Corporation, Madison, WI) was added to each well of the assay plates using Flying Reagent Dispenser (FRD, Aurora Discovery, San Diego, CA) and incubated the assay plates at room temperature for 30min. The luminescence signal was quantified using a ViewLux plate reader (Perkin Elmer, Shelton, CT).
Potency is read from the fitted curve at half-maximal effect.

SMILES	Potency	caspase-3/7 activation
C[C@]12CCC(=O)C=C1CC[C@@H]1[C@@H]2CC[C@@]2(C)[C@H]1CC[C@]2(C)O	inactive	
OCCOCCO	inactive	
COP(=S)(OC)Oc1ccc(S(=O)(=O)N(C)C)cc1	inactive	
CN(C)c1nc(=O)n(C2CCCCC2)c(=O)n1C		-0.59%
N#CC(c1ccccc1)c1ccccc1	inactive	
O=C1C(Cl)=C(Cl)C(=O)c2ccccc21	inactive	
CC(C)(c1ccccc1)c1ccc(O)c(C(C)(C)c2ccccc2)c1	27.1 µM (active) and 61.1 µM (active)	
c1ccc2c(c1)Nc1ccccc1S2	inactive	
Cn1c(-c2ccccc2)cc(-c2ccccc2)[n+]1C	inactive	
OC(c1ccc(Cl)cc1)(c1cncnc1)c1ccccc1Cl (stereo not given)	inactive	
CCCCCCCCCC(CC)c1ccc(S(=O)(=O)O)cc1 (stereo not given)	inactive	
CCC(=O)Nc1ccc(Cl)c(Cl)c1	inactive	
C[N+](C)(C)CC(=O)[O-]	inactive	
CCCCOC(=O)COC(=O)c1ccccc1C(=O)OCCCC	inactive	
O=C1Nc2ccc(Cl)cc2C(c2ccccc2)=NC1O (stereo not given)	inactive	
CC(C)CON=O	inactive	
Cc1cc(Cl)ccc1N=CN(C)C	inactive	
CCCCCCCCCCCCCl	inactive	
C=CC(=O)OCC(CC)(COC(=O)C=C)COC(=O)C=C	4.86 µM (active)	
CCOP(=O)(OCC)OCC	inactive	

SMILES	Potency	caspase-3/7 activation
Nc1ncn[nH]1	inactive	
CC(C)(O)C#N	inactive	
CC(O)CN(CC(C)O)CC(C)O (stereo not given)	inactive	
CCNc1nc(Cl)nc(NC(C)(C)C#N)n1	inactive	
Cc1cccc(N=Nc2ccc(N(C)C)cc2)c1	inactive	
CCC/C=N/O	inactive	
CNC(=O)Oc1cccc2c1OC(C)(C)C2	inactive	
CCCCSP(=O)(SCCCC)SCCCC	inactive	
O=[N+]([O-])c1ccc(Nc2ccccc2)cc1	inactive	
ClCc1ccccn1	inactive	
COP(=S)(OC)SCn1nnc2ccccc2c1=O	inactive	
N#CCCCCC#N	inactive	
CN(C)P(=O)(N(C)C)N(C)C	inactive	
CSc1nc(NC(C)C)nc(NC(C)C)n1	inactive	
NC(=O)CN1CCCC1=O	inactive	
CS(=O)(=O)NC(=O)c1cc(Oc2ccc(C(F)(F)F)cc2Cl)ccc1[N+](=O)[O-]	inactive	
CCCCOCCOC(C)=O	inactive	
Clc1ccccc1-c1nnc(-c2ccccc2Cl)nn1	inactive	
COP(=O)(NC(C)=O)SC (stereo not given)		-0.219%
CN(C)c1ccccc1	inactive	
